# Unmarked numbers belong to inactive results. Records with an inconclusive call do not appear. A call without a number means that no potency is given here. Active and inactive are the calls of the source. Calls come from the whole dose curve; as a rule, active = well fitted curve in the direction sought with a large enough effect; inconclusive = small, poorly fitted or top-dose-only effect, or another doubt; inactive = no such curve, though single readings can be large; an effect the other way counts as inactive or inconclusive.
# Assays:
# [1] = target: Glutathione peroxidase 1 (Homo sapiens) (UniProt P07203); assay: Primary qHTS Assay for Inhibitors of Recombinant Selenoprotein Glutathione Peroxidase 1 (GPX1) (AID 1845191); note: nearly all actives have a fitted effect of over 65% in size
# Sequence of Glutathione peroxidase 1 (Homo sapiens) (P07203 whole entry, looked up): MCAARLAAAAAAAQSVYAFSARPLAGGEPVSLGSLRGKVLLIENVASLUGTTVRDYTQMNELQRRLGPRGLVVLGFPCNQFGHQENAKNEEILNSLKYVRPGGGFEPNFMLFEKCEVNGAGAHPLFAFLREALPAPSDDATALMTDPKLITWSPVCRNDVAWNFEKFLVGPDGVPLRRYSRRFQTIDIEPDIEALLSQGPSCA
# Outline: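 Recombinant GPX1 (10 nM final) was preincubated with compound for 30 min at room temperature, then reacted with 1 mM GSH, 0.5 mM CHP, 0.5 mM NADPH and 100 nM glutathione reductase; NADPH fluorescence (340/450 nm) was read at 0 and 15 min.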
# [2] = target: Phospholipid hydroperoxide glutathione peroxidase GPX4 (Homo sapiens) (UniProt P36969); assay: Primary qHTS Assay for Inhibitors of Recombinant Selenoprotein Glutathione Peroxidase 4 (GPX4) (AID 1845192); note: nearly all actives have a fitted effect of over 65% in size; for activity change, negative = inhibition: series mostly up to about 50 µM
# Sequence of Phospholipid hydroperoxide glutathione peroxidase GPX4 (Homo sapiens) (P36969 whole entry, looked up): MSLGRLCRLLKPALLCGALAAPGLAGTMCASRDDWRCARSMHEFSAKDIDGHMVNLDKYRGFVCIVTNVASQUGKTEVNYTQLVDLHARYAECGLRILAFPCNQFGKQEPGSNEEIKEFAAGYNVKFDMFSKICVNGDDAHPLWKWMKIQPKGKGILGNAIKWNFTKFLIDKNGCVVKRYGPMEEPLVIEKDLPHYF
# Outline: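 GR-coupled readout: 100 nM GR, 1 mM GSH, 0.5 mM NADPH; NADPH fluorescence (ex 340/em 450 nm) read at t=0 and after 15 min RT. GPX4 200 nM, preincubated 30 min with compound; substrate 0.5 mM CHP.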
# [3] = target: Luciferin 4-monooxygenase (Photinus pyralis) (UniProt P08659); assay: Primary firefly luciferase (FLuc) qHTS assay for identification of artifact compounds. (AID 1845220); note: nearly all actives have a fitted effect of over 60% in size; for activity change, negative = inhibition: series mostly up to about 54 µM
# Outline: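 Reaction readout was CCD-imaged luminescence, taken 5 min after adding 10 nM purified firefly enzyme to compound-treated wells holding 10 uM luciferin and ATP in pH 7.6 buffer.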
# [4] = Primary fluorescence-based thiol-reactive (MSTI) qHTS assay for identification of artifact compounds. (AID 1845221); note: nearly all actives have a fitted effect of over 65% in size; note: potency is the fitted concentration of half-maximal effect;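 for activity change, negative = thiol reactive: series mostly up to about 54 µM; thiol-reactive compounds lower the probe fluorescence signal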
# Outline: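 Probe: MSTI 4 uM, PBS pH 7.4, 2% DMSO. Incubation 1 h, RT, light-protected. Readout fluorescence 525/598 nm.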
# [5] = system: Nanoluciferase (engineered Oplophorus gracilirostris luciferase); assay: Primary Nanoluciferase (NLuc) qHTS assay for identification of artifact compounds. (AID 1845222);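 note: NLuc secreted into diluted conditioned medium of S16 cells; series mostly up to about 54 µM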
# Outline: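 Concentration-response data were obtained by luminescence after 5 min with Nano-Glo substrate at 1:100. The enzyme was diluted S16 NLuc-expressing cell medium, preincubated with compound for 15 min at RT. Curves were fitted with a 4-parameter Hill model.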
# [6] = Primary redox qHTS assay for identification of artifact compounds. (AID 1845223)
# Outline: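 Amplex Red (25 uM) and HRP (250 mU/mL) in HBSS, with compounds for 15 min, then 250 uM DTT for 30 min, room temperature, dark. Fluorescence 525/598 nm read; normalized to DMSO and 10 uM DA3003; Hill fit.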
Compound,Potency [1],Potency [2],Potency [3],Potency [4],Potency [5],Potency [6],outcome [3],"activity change, negative = thiol reactive [4]","activity, negative = inhibition [5]",redox activity (% of DA3003) [6],"activity change, negative = inhibition [3]"
COc1cc(O)cc2c1C(=O)OC(C)C2 (configuration not stated),inactive,inactive,inactive,inactive,inactive,inactive,,,,,
CCNC(=O)OC1CCN(c2nncc3cc(OC)c(OC)cc23)CC1,inactive,inactive,inactive,inactive,inactive,inactive,,,,,
CC1CC(=O)[C@]2(O)C(C(=O)OCCc3ccc(O)c(O)c3)=CO[C@@H](O[C@@H]3O[C@H](CO)[C@@H](O)[C@H](O)[C@H]3O)[C@H]12 (some centres not stated),inactive,inactive,inactive,2.92 µM (active),inactive,inactive,,,,,
C=C1C(OC(C)=O)CCC2(C)CC3(O)OC(=O)C(C)=C3CC12 (configuration not stated),inactive,inactive,inactive,inactive,inactive,inactive,,,,,
C[C@@H]1O[C@@H](O[C@H]2[C@H](O[C@H]3[C@H](O[C@H]4CC[C@@]5(C)C(CC[C@]6(C)C5CC=C5[C@@H]7CC(C)(C)C[C@@H](O)[C@]7(C)CC[C@]56C)C4(C)C)O[C@H](C(=O)O)[C@@H](O)[C@@H]3O)O[C@H](C(=O)O)[C@H](O)[C@@H]2O)[C@H](O)[C@H](O)[C@H]1O (some centres not stated),inactive,inactive,,,,,inactive [at 11.6 µM],56.2% [at 11.5 µM],0.805% [at 11.6 µM],11.1% [at 11.5 µM],
O=C(N[C@@H]1CC[C@@H](c2cccc(F)c2F)CN(CC(F)(F)F)C1=O)N1CCC(n2c(=O)[nH]c3ncccc32)CC1,inactive,inactive,inactive,inactive,inactive,inactive,,,,,
C=C(C)[C@@H]1CC[C@]2(C(=O)O)CC[C@]3(C)[C@H](CCC4[C@@]5(C)CCC(=O)C(C)(C)C5C(O)C[C@]43C)C12 (some centres not stated),inactive,inactive,inactive,inactive,inactive,inactive,,,,,
COC(=O)C1=CO[C@@H](O[C@@H]2O[C@H](CO)[C@@H](O)[C@H](O)[C@H]2O)[C@H]2[C@@H]1[C@H](O)[C@H](O)[C@]2(C)O,inactive,inactive,inactive,13 µM (active),inactive,inactive,,,,,
CC1(C)CC[C@]2(C(=O)O)CC[C@]3(C)C(=CCC4[C@@]5(C)CC[C@H](O[C@H]6O[C@H](C(=O)O)[C@@H](O)[C@H](O[C@@H]7O[C@H](CO)[C@H](O)[C@H](O)[C@H]7O)[C@H]6O)C(C)(C)C5CC[C@]43C)[C@@H]2C1 (some centres not stated),inactive,inactive,,,,,,239% [at 11.5 µM],2.24% [at 11.6 µM],8.43% [at 11.5 µM],1.03% [at 11.6 µM]
C=C1C2(C)CC3C4(C)OC(C5OC56C4=CC(=O)OC6(C)C)C3(C)C13C(=O)OC(C)C3(O)C2=O (configuration not stated),inactive,inactive,inactive,inactive,inactive,inactive,,,,,
C[C@@H]1O[C@@H](O[C@H]2[C@@H]3C=CO[C@@H](O[C@@H]4O[C@H](CO)[C@@H](O)[C@H](O)[C@H]4O)[C@@H]3[C@@]3(CO)O[C@@H]23)[C@H](OC(=O)/C=C/c2ccc(O)cc2)[C@H](O)[C@H]1O,inactive,inactive,inactive,3.54 µM (active),inactive,inactive,,,,,
CC(C)c1ccc2c(c1)C(=O)CC1C(C)(C(=O)O)CCCC21C (configuration not stated),inactive,inactive,inactive,inactive,inactive,inactive,,,,,
COC(=O)C1=C[C@@H](O)[C@@H](O)[C@H](O[C@@H]2O[C@H](CO)[C@@H](O)[C@H](O)[C@H]2OC(=O)/C=C/c2ccccc2)C1,inactive,inactive,inactive,inactive,inactive,inactive,,,,,
COc1cc(C2OCC3(O)C(c4ccc(O[C@@H]5O[C@H](CO)[C@@H](O)[C@H](O)[C@H]5O)c(OC)c4)OCC23O)ccc1O (some centres not stated),inactive,inactive,inactive,inactive,inactive,inactive,,,,,
C=C(C)[C@@H]1CC[C@]2(C)CC[C@]3(C)C(CCC4[C@@]5(C)CC[C@H](O)C(C)(C)C5CC[C@]43C)C12 (some centres not stated),inactive,inactive,inactive,inactive,inactive,inactive,,,,,
C/C=C/C=C/C(=O)OC1CC/C=C/C(O)C(O)C(CCC)OC1=O (configuration not stated),inactive,inactive,inactive,inactive,inactive,inactive,,,,,

Compound,Potency [1],Potency [2],Potency [3],Potency [4],Potency [5],Potency [6],outcome [3],"activity change, negative = thiol reactive [4]","activity, negative = inhibition [5]",redox activity (% of DA3003) [6],"activity change, negative = inhibition [3]"
CC(=O)OCC1OC(O[C@H]2CC[C@]34C[C@]35CC(O)[C@]3(C)[C@@H]([C@H](C)CC/C=C(\C)C(=O)O)C(O)C[C@@]3(C)C5CC[C@H]4C2(C)C)C(O)C(O)C1OC1OCC(O)C(O)C1O (some centres not stated),inactive,inactive,,,,,inactive [at 11.6 µM],154% [at 11.5 µM],-3.42% [at 11.6 µM],-5.4% [at 11.5 µM],
COc1ccnc(CCc2nc3ncccc3[nH]2)c1,inactive,inactive,inactive,inactive,inactive,inactive,,,,,
C=C1C[C@H](O)[C@@H](O)[C@@]2(C)C1[C@@H](O)[C@H]1OC(=O)C3[C@@H](C)[C@@H](O)[C@H](O)C2[C@]31C (some centres not stated),inactive,inactive,inactive,inactive,inactive,inactive,,,,,
Cc1nc2cc(-c3cc(F)cc(C#N)c3)ccc2s1,inactive,inactive,inactive,inactive,inactive,inactive,,,,,
COc1ccc(-n2c(=O)[nH]c3cc(C(=O)NCc4ccc(Cl)cc4)sc3c2=O)nc1OC,inactive,inactive,inactive,inactive,inactive,inactive,,,,,
COc1ccc(C(=O)OC2C3C=COC(OC4OC(CO)C(O)C(O)C4O)C3C3(CO)OC23)cc1OC (configuration not stated),inactive,inactive,inactive,4.12 µM (active),inactive,inactive,,,,,
Cn1cc(CCn2cnc(-c3cnn(C)c3)c2-c2ccc(C#N)cc2)cn1,inactive,inactive,inactive,inactive,inactive,inactive,,,,,
C=C1C(O)C(OC(=O)c2ccccc2)C2C(C)(C(=O)O)CCCC2(C)C1CC/C(C)=C\CO (configuration not stated),inactive,inactive,inactive,inactive,inactive,inactive,,,,,
C/C(=C\CO)CC/C=C(\C)C(=O)O[C@@H]1O[C@H](CO)[C@@H](O)[C@H](O)[C@H]1O,inactive,inactive,inactive,inactive,inactive,inactive,,,,,
CC1CC2OCC3(O)CCC(O)C(C14CC(c1ccoc1)OC4=O)C23CO (configuration not stated),inactive,inactive,inactive,3.29 µM (active),inactive,inactive,,,,,
CC(C)c1c(NC(=O)Nc2ccc(Cl)cc2)c(=O)n(-c2ccccc2)n1C,inactive,inactive,inactive,inactive,inactive,inactive,,,,,
CCCNCCOc1ccc(NC(=O)c2c[nH]c3c2C(=O)CCC3)cc1F,inactive,inactive,inactive,inactive,inactive,inactive,,,,,
C=CC1(C)C=C2CC[C@H]3[C@@](C)(C(=O)O)CCC[C@]3(C)C2CC1 (some centres not stated),inactive,inactive,inactive,inactive,inactive,inactive,,,,,
COC(=O)C1=COC(O[C@@H]2O[C@H](CO)[C@@H](O)[C@H](O)[C@H]2O)/C(=C\COC(=O)/C=C/c2ccccc2)C1CC(=O)OCCc1ccc(O)cc1 (some centres not stated),inactive,inactive,inactive,inactive,inactive,inactive,,,,,
Cc1ncc(Cl)cc1NCc1ccc(C(=O)NC(CC2CCCC2)C(=O)NC2CC2)s1 (configuration not stated),inactive,inactive,inactive,inactive,inactive,inactive,,,,,
CC(C)C1NC(=O)C(CC2(O)c3ccccc3N3C(=O)C(Cc4ccccc4)NC32)NC1=O (configuration not stated),inactive,inactive,inactive,inactive,inactive,inactive,,,,,

# From PubChem BioAssay (NCATS)
